TrxR1 inh = rat TrxR1 inhibition | O89049 | recombinant rTrxR1, NADPH fluorescence consumption, selenite substrate | Potency, µM (top dose mostly 114 µM), without a hit: at the highest dose activity change, negative = inhibition, hits mostly inhibitors | hit rate 1% among 390,000 | AID 588453; further: nearly all actives have a fitted effect of over 65% in size
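Rat TrxR1 (90 nM in the dispensed reagent) was pre-reduced with 400 uM NADPH for 5 min at room temperature, then incubated with compound for 15 min. After 400 uM selenite was added, NADPH fluorescence (Ex 340/Em 450 nm) was followed for 8 min.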
TrxR1 substrate = substrates of rat thioredoxin reductase 1. AID 588456. hit rate 0.01% among 390,000. purified TrxR1 substrate turnover, NADPH consumption readout. Potency, µM (highest dose often 114 µM), inactives show at the highest dose activity change, negative = substrate turnover. O89049; further: nearly all actives have a fitted effect of over 50% in size
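Rat TrxR1, dispensed at 90 nM, was prereduced with 400 uM NADPH (final) for 5 min at ~22 deg C, then incubated with compound 15 min before 400 uM selenite. A first-read NADPH fluorescence drop versus no-compound background flagged substrates.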
VDR inhibitor = blocks the human vitamin D receptor. VDR-SRC2-3 peptide fluorescence polarization, 2 h. Potency, µM, for inactives: max response, negative = inhibition, usual class: inhibitors. hit rate 0.93% among 400,000. AID 504847
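Fluorescence polarization assay measuring small-molecule disruption of VDR binding to the coregulator peptide SRC2-3. Compounds were pin-transferred (23 nl) into the reagent mix and incubated 2 h at room temperature before reading.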
GCN5L2 inh = inhibitors of human GCN5L2 histone acetyltransferase | GCN5L2 HAT assay, ThioGlo1 CoA-SH fluorescence | hit rate 0.21% among 390,000 | Potency, µM (doses to about 58.9 µM), for the others: top-dose activity change, negative = inhibition, usual class: inhibitors | Q92830
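Compounds, pin-transferred from DMSO stocks, meet 20nM GCN5L2 for 15 min before the reaction begins with H3(1-25) peptide (75uM) and acetyl-CoA (70uM). Thiol-reactive ThioGlo1 reports CoA release over 20 min at room temperature.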
* marks the source's active call; other numbers are inactive results; u = inconclusive; x = no result shown; ! = not confirmed by another sample; [ ] = another dose, or the depositor's remark. Only some compounds are listed: those with a hit (about 1.8% of all), similar ones and a draw of the others. The call rests on the fitted dose curve; in most records, active means well fitted curve in the direction sought with a large enough effect; inconclusive means small, poorly fitted or top-dose-only effect, or another doubt; inactive means no such curve, though single readings can be large; an effect the other way counts as inactive or inconclusive. On the % scale 0 is the no-effect control and ±100 the full control effect; potency means the concentration at half of the fitted maximal effect.

SMILES | TrxR1 inh | TrxR1 substrate | VDR inhibitor | GCN5L2 inh
CC(C)(C)C(=O)Nc1ccc(Sc2ccc([N+](=O)[O-])cc2)cc1 | -6% | -7% | 2% | -10%
N#C/C(=C\c1ccccc1)C(=O)NNS(=O)(=O)c1cccc([N+](=O)[O-])c1 | 10µM* | -2% | u | -25%
COC(=O)c1ccc2c(c1)NC(=O)CS2 | 16% | -1% | -29% | -18%
CC1(C)CC(=O)C(C(C#Cc2ccccc2)C2=C(O)CC(C)(C)CC2=O)=C(O)C1 | 10µM* | -1%[57.1 µM] | 22µM* | -5%
COc1ccc(/C=C/C(=O)c2cc(O)ccc2O)cc1 | x | x | 7.9µM* | -12%
O=C(CCCn1c(=O)c2ccccc2n(CC(=O)Nc2ccc(F)cc2F)c1=O)NCc1ccccc1Cl | 2% | -2% | -9% | -7%
COc1ccccc1-c1nc(S(=O)(=O)c2ccc(Cl)cc2)c(N2CCCCCC2)o1 | 24% | 9% | 6% | -8%
CCOC(=O)c1c(C)n(C)c2ccc(OC(=O)c3ccc([N+](=O)[O-])cc3)cc12 | 8% | 0% | 8% | 8.9µM*
CC(=O)Nc1ccc(SCCN2CCN(CC(C)C)CCC2=O)cc1 | 82% | -11% | 50µM* | x
COc1ccc(C(=O)n2nc(-c3ccco3)nc2NCc2cccs2)cc1 | 22µM* | -1% | 19% | -18%
Oc1c(C(Nc2ccccn2)c2cccnc2)cc(Cl)c2cccnc12 (configuration not stated) | 13µM* | -8% | u | -4%
O=C(NCc1ccccc1Cl)c1cnc(N2CCCCC2)c2ccccc12 | 10%[57.1 µM] | -2%[57.1 µM] | 3% | -17%
Cc1cc(N(C)C)ccc1/C=C/c1ccnc2ccccc12 | -2% | 1% | x | x
CCn1c(=N)n(CC(=O)c2cccc([N+](=O)[O-])c2)c2ccccc21 | 8% | -5% | -16% | -2%
Cn1c(=O)cc(OCC(=O)N2CCN(c3ccc(F)cc3)CC2)c2ccccc21 | 7% | -6% | -18% | -2%
Cc1cc(C)c2c(=O)n(CC(=O)NCCCN3CCN(c4ccccc4F)CC3)sc2n1 | -15%[57.1 µM] | -6%[57.1 µM] | 16µM* | u
S=C(Nc1cccc(Cl)c1Cl)Nn1cnnc1 | -10% | 1% | 79µM* | 17%
COc1cc2c(cc1NC(=O)CSc1nnc(Cc3cccs3)n1C)oc1ccccc12 | 6% | -1% | 7% | 5%
COc1ccccc1-c1cncnc1Nc1ccc(F)cc1 | x | x | -14% | -9%
COc1cc(C(C2C(=O)CC(C)(C)CC2=O)C2C(=O)CC(C)(C)CC2=O)ccc1O | 14µM* | 4% | u | 13%
Cc1ccccc1-c1ccc2ncnc(N3CCOCC3)c2c1 | x | x | 56µM* | -22%
COC(=O)c1ccc(N2NC(=O)/C(=C/c3cc(OC)c(O)c(OC)c3)C2=O)cc1 | u | -18% | u | 10%
CCCCN(CCCC)c1ccc(Cn2ccc3ccccc32)cc1 | 0% | 7% | x | x

Assay outcomes deposited in PubChem BioAssay by National Center for Advancing Translational Sciences (NCATS).
